Test results as given in ChEMBL document CHEMBL3988442, “University of Dundee, Small-Polar-MMV Screening Library” (2021).
For some of these results: Potency and affinity values are given separately.

Assays:
Design in all cases: scale not given: direction of the effect not stated beside the values
[1] = biological target: Protein translocase subunit SecA (Escherichia coli (strain K12)) (UniProt P10408); test: Assay to Identify E. coli SecA ATPase Inhibitors; assay type: functional; details: 30 µM
Protein translocase subunit SecA (Escherichia coli (strain K12)), sequence (P10408 whole entry): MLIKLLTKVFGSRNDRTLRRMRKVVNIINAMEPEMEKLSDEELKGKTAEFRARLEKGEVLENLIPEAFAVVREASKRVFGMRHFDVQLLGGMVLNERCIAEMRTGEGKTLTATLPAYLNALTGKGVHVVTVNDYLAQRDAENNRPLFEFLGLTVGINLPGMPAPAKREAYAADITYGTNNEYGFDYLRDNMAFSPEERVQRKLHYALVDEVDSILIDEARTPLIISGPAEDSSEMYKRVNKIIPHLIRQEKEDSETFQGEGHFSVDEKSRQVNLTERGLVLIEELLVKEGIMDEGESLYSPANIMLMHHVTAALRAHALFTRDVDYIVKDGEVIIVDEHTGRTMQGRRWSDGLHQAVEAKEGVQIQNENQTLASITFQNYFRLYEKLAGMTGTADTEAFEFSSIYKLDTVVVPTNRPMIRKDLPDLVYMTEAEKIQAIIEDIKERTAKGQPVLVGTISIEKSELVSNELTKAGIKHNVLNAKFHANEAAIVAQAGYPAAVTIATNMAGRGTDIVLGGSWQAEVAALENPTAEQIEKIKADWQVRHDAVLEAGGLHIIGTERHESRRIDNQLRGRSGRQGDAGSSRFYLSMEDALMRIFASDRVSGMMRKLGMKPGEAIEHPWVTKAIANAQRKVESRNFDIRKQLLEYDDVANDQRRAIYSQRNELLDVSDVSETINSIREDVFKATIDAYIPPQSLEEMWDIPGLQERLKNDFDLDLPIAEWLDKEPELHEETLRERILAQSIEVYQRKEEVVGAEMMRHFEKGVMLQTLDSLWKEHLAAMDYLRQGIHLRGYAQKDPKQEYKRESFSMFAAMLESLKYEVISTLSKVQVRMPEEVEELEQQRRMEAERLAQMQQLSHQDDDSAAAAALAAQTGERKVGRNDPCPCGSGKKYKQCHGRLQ

[2] = biological target: T1, Ubiquitin-activating enzyme e1, putative (Leishmania donovani (strain BPK282A1)) (UniProt E9BSI1); test: Leishmania donovani Ubiquitin Activating Enzyme (LdE1); assay type: functional; details: 30 µM
T1 sequence (whole entry): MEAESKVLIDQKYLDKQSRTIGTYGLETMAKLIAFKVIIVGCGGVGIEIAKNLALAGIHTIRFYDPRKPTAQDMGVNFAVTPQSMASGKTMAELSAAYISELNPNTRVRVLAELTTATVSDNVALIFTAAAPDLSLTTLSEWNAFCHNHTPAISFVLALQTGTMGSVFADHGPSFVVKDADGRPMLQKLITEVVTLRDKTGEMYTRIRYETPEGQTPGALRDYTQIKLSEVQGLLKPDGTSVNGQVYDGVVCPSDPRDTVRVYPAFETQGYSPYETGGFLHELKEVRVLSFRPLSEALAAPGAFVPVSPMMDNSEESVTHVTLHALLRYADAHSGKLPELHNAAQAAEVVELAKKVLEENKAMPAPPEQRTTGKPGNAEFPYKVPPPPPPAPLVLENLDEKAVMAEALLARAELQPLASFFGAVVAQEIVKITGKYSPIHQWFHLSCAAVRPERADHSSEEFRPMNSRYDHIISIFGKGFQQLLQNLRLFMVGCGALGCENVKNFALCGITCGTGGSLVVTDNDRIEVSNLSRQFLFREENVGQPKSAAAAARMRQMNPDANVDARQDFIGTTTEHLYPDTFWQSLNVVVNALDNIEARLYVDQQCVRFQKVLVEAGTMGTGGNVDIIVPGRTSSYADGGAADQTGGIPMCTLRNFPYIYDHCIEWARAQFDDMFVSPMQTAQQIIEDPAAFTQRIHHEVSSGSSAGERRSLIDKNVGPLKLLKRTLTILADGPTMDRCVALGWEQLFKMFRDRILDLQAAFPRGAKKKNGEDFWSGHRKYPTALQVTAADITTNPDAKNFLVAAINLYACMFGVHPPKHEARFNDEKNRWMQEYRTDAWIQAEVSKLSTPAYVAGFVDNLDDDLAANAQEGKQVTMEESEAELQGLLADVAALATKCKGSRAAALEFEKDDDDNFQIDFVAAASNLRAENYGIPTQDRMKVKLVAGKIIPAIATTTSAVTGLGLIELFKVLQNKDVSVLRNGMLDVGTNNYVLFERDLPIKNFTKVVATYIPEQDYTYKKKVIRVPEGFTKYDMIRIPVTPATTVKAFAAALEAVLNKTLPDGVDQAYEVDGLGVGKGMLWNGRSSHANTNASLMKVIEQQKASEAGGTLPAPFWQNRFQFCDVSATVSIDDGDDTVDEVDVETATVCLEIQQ

[3] = biological target: AMP-activated protein kinase, AMPK (Homo sapiens) (UniProt P54646+O43741+P54619+Q9UGJ0+Q9Y478+Q13131+Q9UGI9); test: AMP-dependent Kinase enzyme assay. An in vitro enzyme assay that detects ADP turnover that is directly proportional to AMPK activity. This uses naive AMPK that is activated during the assay with MK-8722; assay type: functional; details: 30 µM
[4] = biological target: Sialic acid-binding Ig-like lectin 9 (Homo sapiens) (UniProt Q9Y336); test: Hs-Siglec9 ALPHAscreen SOP 20170721; details: 10 µM
Sialic acid-binding Ig-like lectin 9 (Homo sapiens), sequence (Q9Y336 whole entry): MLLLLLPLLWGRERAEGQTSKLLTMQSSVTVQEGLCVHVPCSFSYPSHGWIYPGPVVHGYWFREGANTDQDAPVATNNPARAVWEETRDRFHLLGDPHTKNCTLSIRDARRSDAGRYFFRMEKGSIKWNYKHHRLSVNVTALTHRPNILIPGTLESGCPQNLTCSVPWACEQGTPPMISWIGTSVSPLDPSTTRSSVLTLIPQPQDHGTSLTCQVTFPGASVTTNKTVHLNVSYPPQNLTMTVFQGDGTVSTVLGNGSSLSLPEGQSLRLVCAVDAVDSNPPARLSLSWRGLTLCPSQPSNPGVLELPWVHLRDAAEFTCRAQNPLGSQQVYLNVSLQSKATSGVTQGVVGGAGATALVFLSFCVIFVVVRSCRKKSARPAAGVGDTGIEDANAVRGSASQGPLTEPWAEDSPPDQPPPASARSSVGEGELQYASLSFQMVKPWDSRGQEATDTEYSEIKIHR

Trypanosoma cruzi = test: Trypanosoma cruzi phosphomannomutase and mannose-1-phosphate guanylyltransferase assay; assay type: functional; details: 10 µM
[5] = biological target: T2, Arginase-2, mitochondrial (Homo sapiens) (UniProt P78540); test: in vitro enzyme assay to detect the production of urea directly proportional to the activity of Arginase II; assay type: functional; details: 33.3 µM; further: in the data most compounds retested in dose-response had high values
T2 sequence (whole entry): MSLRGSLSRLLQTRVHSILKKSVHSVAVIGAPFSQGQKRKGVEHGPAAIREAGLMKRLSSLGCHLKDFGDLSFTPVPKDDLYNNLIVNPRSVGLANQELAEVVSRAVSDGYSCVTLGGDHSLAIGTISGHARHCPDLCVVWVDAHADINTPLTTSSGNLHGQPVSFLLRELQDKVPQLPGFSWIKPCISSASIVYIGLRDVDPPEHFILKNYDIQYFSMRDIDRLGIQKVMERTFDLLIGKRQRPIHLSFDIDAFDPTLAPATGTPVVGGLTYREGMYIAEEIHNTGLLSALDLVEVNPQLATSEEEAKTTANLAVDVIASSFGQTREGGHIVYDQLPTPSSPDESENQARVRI

[6] = biological target: T3, Proteasome subunit beta (Trypanosoma cruzi) (UniProt O96673); test: Trypanosoma cruzi proteasome chymotrypsin-like activity (TcProtChymo) assay.; further: in the data most compounds retested in dose-response had high values; assay type: functional; details: 9.37 µM
T3 sequence (whole entry): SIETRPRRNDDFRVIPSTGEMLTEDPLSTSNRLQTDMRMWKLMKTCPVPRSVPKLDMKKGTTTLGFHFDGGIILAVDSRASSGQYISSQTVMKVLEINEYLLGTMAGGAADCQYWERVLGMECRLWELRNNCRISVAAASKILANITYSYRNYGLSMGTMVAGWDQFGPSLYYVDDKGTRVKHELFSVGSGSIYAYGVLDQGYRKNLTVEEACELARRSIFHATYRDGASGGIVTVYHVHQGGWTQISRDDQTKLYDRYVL

Homo sapiens = organism: Homo sapiens; test: To identify inhibition of the IFN signalling (Jak-Stat) pathway via expression of an eGFP reporter gene under the control of an IFN-stimulated response element (ISRE) containing MxA promoter.; assay type: functional; details: 30 µM
[7] = biological target: T4, Tyrosyl-tRNA synthetase, putative (Trypanosoma cruzi (strain CL Brener)) (UniProt Q4DSP6); test: Trypanosoma cruzi tyrosyl tRNA synthetase (TcYRS) _High Tyrosine SOP; assay type: functional; details: 30 µM; further: in the data most compounds retested in dose-response had high values
T4 sequence (whole entry): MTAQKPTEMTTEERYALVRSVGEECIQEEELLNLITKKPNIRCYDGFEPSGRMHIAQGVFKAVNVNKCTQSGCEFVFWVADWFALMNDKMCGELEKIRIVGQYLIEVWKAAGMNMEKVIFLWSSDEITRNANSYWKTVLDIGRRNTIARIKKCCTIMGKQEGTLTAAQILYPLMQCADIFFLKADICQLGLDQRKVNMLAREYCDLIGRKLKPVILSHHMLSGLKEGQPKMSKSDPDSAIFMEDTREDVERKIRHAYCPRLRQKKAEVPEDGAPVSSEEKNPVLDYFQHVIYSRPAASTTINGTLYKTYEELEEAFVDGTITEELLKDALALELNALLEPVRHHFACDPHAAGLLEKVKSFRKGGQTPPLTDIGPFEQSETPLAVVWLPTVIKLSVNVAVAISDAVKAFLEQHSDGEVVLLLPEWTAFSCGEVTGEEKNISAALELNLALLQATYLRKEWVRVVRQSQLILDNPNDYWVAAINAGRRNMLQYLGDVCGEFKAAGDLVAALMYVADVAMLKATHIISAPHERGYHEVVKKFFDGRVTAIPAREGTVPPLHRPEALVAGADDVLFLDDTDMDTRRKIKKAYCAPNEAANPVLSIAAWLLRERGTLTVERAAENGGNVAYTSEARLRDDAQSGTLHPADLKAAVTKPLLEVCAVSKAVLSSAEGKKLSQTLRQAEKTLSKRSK

[8] = biological target: T4, Tyrosyl-tRNA synthetase, putative (Trypanosoma cruzi (strain CL Brener)); test: Trypanosoma cruzi tyrosyl tRNA synthetase (TcYRS) SOP; assay type: functional; details: 30 µM
[9] = biological target: Chromo domain-containing protein 1 (Saccharomyces cerevisiae (strain ATCC 204508 / S288c) (Baker's yeast)) (UniProt P32657); test: ScCHD-1 Enzyme Inhibition Assay; assay type: functional; details: 30 µM; further: in the data most compounds retested in dose-response had high values
Chromo domain-containing protein 1 (Saccharomyces cerevisiae (strain ATCC 204508 / S288c) (Baker's yeast)), sequence (P32657 whole entry, the tested form may be a part): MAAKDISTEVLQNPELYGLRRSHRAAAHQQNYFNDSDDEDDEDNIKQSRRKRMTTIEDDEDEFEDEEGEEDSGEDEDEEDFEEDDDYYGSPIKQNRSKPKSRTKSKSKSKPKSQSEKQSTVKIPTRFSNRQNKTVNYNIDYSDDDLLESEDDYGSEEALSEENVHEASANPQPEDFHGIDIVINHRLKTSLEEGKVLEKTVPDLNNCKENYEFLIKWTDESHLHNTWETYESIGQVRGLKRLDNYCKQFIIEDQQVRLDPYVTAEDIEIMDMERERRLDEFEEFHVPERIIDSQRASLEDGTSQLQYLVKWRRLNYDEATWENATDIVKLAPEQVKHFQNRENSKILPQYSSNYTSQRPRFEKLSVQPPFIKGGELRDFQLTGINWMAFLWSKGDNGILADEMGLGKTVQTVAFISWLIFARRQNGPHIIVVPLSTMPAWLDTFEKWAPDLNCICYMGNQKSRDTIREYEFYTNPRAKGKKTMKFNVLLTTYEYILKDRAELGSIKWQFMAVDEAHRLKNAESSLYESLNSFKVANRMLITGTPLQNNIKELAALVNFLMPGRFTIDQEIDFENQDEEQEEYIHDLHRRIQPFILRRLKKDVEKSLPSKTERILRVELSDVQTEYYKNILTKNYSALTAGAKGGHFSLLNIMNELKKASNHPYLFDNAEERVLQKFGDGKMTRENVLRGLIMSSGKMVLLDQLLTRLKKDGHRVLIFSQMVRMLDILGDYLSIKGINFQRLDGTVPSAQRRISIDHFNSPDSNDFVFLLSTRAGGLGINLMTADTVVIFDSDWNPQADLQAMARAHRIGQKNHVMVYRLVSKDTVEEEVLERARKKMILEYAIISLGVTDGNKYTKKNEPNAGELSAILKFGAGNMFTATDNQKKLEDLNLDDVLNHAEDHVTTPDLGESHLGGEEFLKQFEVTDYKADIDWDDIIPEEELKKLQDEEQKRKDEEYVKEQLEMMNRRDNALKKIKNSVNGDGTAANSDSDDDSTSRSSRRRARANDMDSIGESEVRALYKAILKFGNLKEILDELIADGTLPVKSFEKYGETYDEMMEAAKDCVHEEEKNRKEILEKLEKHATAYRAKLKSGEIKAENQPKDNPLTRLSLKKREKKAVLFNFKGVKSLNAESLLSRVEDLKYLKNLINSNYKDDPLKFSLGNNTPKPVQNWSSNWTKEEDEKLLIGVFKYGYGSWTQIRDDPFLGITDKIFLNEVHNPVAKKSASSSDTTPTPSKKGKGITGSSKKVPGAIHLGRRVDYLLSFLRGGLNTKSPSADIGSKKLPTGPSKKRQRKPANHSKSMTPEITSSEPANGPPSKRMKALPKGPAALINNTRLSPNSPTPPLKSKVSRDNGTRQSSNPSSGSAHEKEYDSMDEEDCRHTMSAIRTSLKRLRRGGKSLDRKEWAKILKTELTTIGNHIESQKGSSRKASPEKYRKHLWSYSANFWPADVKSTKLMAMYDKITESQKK

Compound | Percent Effect [1] [%] | Percent Effect [2] [%] | Percent Effect [3] [%] | Percent Effect [4] [%] | Percent Effect (Trypanosoma cruzi) [%] | Percent Effect [5] [%] | Percent Effect [6] [%] | Percent Effect (Homo sapiens) [%] | Percent Effect [7] [%] | Percent Effect [8] [%] | Percent Effect [9] [%]
CCN(CC)c1ccc(NS(=O)(=O)c2cncc(F)c2)cn1 | 1.55 | 13.7 | 2.14 | 7.06 | 3.57 | -5.99 | 4.71 | -23.6 | 6.25 | 11.1 | -6.32
O=C(CCc1cnn(-c2ccccc2)c1)N1CCCC(n2cccn2)C1 (stereo not given) | -2.31 | 10.5 | 2.58 | 12.9 | 3.38 | 4.98 | 0.668 | 14.7 | 8.33 | 17.1 | -11.6
CCn1cc(Br)c(C(=O)NCc2cnn(C)c2)n1 | -1.67 | 13 | -0.504 | 11.9 | 6.79 | -6.9 | 13 | 1.3 | 8.6 | 21 | 18.8
O=C(NCCN1CCCCC1)c1scnc1Cl | -0.516 | 15.8 | 7.25 | -5.01 | -5.7 | 3.24 | 13.6 | 3.91 | 9.36 | 16.1 | -5.64
Cc1ccc(CC(=O)N2CCCCC2c2nc(C)cs2)cn1 (stereo not given) | -3.56 | 3.8 | 3.35 | -2.77 | -1.54 | 4.52 | 6.52 | 4.76 | -4.17 | 7.59 | -12.2
CC(C)CN1CCC2(C=C(C(=O)N3CCCC3)c3ccccc32)CC1 | -2.44 | 0 | -1.76 | 3.68 | -6.76 | -56.8 | 7.35 | 1.33 | 5.21 | 10 | -7.39
Cc1ccc(CN2CCn3cc(CN(C)Cc4ccco4)nc3C2)o1 | -4.77 | 15.6 | -9.82 | 2.5 | 7.2 | -9.68 | 16.2 | 7.34 | 4.23 | 11.5 | -10.4
Cn1cnnc1S(=O)(=O)C1CCN(S(=O)(=O)C2CC2)CC1 | -2.77 | -2.74 | 14.5 | 1.56 | -3.72 | -2.27 | 9.41 | -3.78 | -3.23 | 2.5 | -1.03
c1ccc(Cn2cncn2)c(CNCC2CNc3ccnn3C2)c1 (stereo not given) | 0.235 | 20.8 | -8.08 | 4.1 | 10.3 | 1.78 | 8.45 | 12.4 | 12.6 | 21.9 | -7.41
CCCN1CC(C(=O)Nc2ccccn2)CC1=O (stereo not given) | 0.0255 | 0 | -0.466 | 5.93 | 4.83 | 12.4 | 9.31 | 15.4 | 2.65 | 7.32 | -4.7
CN(C)CCN1C[C@@H]2CN(C(=O)c3ccsc3)C[C@@H]2C1=O | -7.36 | 5.2 | 0.643 | 5.55 | -3.25 | 0 | 5.66 | 20.3 | 0 | 1.24 | 1.29
CCN(CC)CCNc1ncc(-c2cc(C)no2)c(-c2ccoc2C)n1 | -7.13 | 20.3 | 6.82 | 3.2 | 2.77 | -3.94 | 8.74 | 0.0946 | 5.38 | 14.3 | -20.7
COc1cc(C(=O)Nc2c(C)noc2C)ccc1C | -3.57 | 17.7 | 2.44 | 6.13 | 3.87 | -4.56 | 1.88 | 18.6 | 4.43 | 16.5 | -5.84
Cc1ncc2c(n1)CN(CC(=O)Nc1ccncc1)CC2 | -2.13 | 15.8 | -33.9 | 3.22 | 4.01 | -1.44 | 6.85 | 17.2 | 15.3 | 23.5 | -7.12
Cc1nsc(C(=O)N2CCc3ccccc3C2)n1 | -7.16 | 13 | -4.33 | -9.01 | 4.44 | -1.94 | 5.22 | 3.35 | 3.17 | 8.97 | -9.64
CCS(=O)(=O)N1CCc2ccc(NC(=O)Nc3cccc(SC)c3)cc21 | -1.43 | -20.8 | 1.15 | 1.13 | 0.69 | -3.23 | 17.6 | 77.5 | -48.7 | -73.1 | -5.8
CCn1cnnc1CNC(=O)N(C)Cc1ccc(F)c(F)c1 | -2.13 | 18.9 | -11.7 | 14.1 | 1.04 | -5.21 | 7.57 | 8.28 | 7.39 | 18.5 | -7.63
NC(=O)NCC(=O)N1C[C@H]2CC[C@@H]1CN(C1Cc3ccccc3C1)C2 | -3.92 | 10.8 | -25.8 | 17.9 | -0.88 | -3.23 | 14 | 3.96 | 5.38 | 13.6 | -4.63
Cn1ccnc1CN1CCCC(Cc2ccccn2)C1 (stereo not given) | -7.44 | 20.3 | -4.84 | 1.21 | 4.94 | -2.55 | 13.6 | 1.89 | 4.3 | 16.9 | -20.2
COCCN(C)CCN1CC2(CCN(C3CCCOC3)CC2)OC1=O (stereo not given) | -2.07 | 20.8 | -4.24 | 3.41 | 0.295 | -11 | 16.5 | 11.4 | 3.23 | 18.5 | -6.77
